The source of these data is PubChem BioAssay AID2685 (National Center for Advancing Translational Sciences (NCATS), 2010).

The campaign covered roughly 320,000 compounds. About 2,100 (0.66%) were called active. Roughly 53% stayed inconclusive and do not appear here. The sample holds actives, similar compounds and a random draw of the others, so the mix is not that of the screen. The call rests on the fitted dose curve; in most records, active means well fitted inhibition curve with a large enough effect in the signal ratio, with a control signal flat (not every such curve was filed as active); inconclusive means small, poorly fitted or top-dose-only effect, or effect the other way, or a change in a side signal; inactive means flat fitted curve, though single readings scatter; the % refers to the signal ratio.
Potency means the concentration at half of the fitted maximal effect.

The assay can be described thus: qHTS Assay for Lipid Storage Modulators in Drosophila S3 Cells.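 On cell number change: cells counted by Cell Tracker Red CMTPX staining in the red channel.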 On lipid storage change, negative = inhibition: on the % scale 0 is the no-effect control and ±100 the full control effect. Conditions: BODIPY lipid droplet fluorescence, 18-24 h, cells fed with added oleic acid; cell number change: measured here: cell count max response; series mostly up to 46.1 µM; lipid storage change, negative = inhibition: at the top concentration. Put shortly: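 Drosophila S3 cells loaded with oleic acid (400 uM, as added) and compounds at several concentrations; lipid droplets imaged by 488-nm laser-scanning cytometry, 500–530 nm intensity and object ratio to cell channel. Percent activity normalized to 20 uM Triacsin C.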
As for `CC(C)CNC(=O)C1CC(=O)OC12CCCCC2` (centres undefined), the molecule was called inactive.
For the molecule `CCN1CCN(Cc2ccc(NC(=O)c3ccc(C)c(NC(=O)c4ccc5n[nH]nc5c4)c3)cc2C(F)(F)F)CC1`, the “lipid storage change, negative = inhibition” value is 17.7% (inactive).
Consider `COC(=O)C1=C(C)N(C(C)C)C(=O)C1(NC(=O)C1CCCCC1)C(F)(F)F` (centres undefined), for which the Potency was 25.9 µM (active) and the cell number change amounted to 24.5%.
Consider `COc1ccc(-c2nc(CSCC(=O)N3CCC(C(N)=O)CC3)c(C)o2)cc1OC`, for which the “lipid storage change, negative = inhibition” value is 14.4% (inactive) and the cell number change is -1.8%.
For `COc1ccc(C(=O)NCCc2cnc[nH]2)cc1OC`, in that order: 19.2% (inactive) and -11.3%.
As to `O=C(O)COc1c(-c2ccc(Cl)cc2)oc2ccccc2c1=O`, the “lipid storage change, negative = inhibition” value was -2.1% (inactive) and the cell number change is 7.07%.
In the case of `c1ccc(-c2csc3ncnc(NCC4COc5ccccc5O4)c23)cc1` (centres undefined), the Potency was 1.84 µM (active) and the cell number change came to -33.8%.
Take `Cc1nnc(NC(=O)c2ccccc2Br)s1`: the outcome was inactive and the cell number change is 8.15%.
Consider `CC(=O)c1ccc(NC(=S)NC(=O)/C=C/c2ccco2)cc1`, for which the “lipid storage change, negative = inhibition” value is 9.91% (inactive) and the cell number change is -2.35%.
As to `CN(Cc1c(F)cccc1Cl)C(=O)c1cc2ccccc2o1`, the molecule was classed as inactive.
Take `O=C(c1ccccc1)c1nc2c(n1O)CCCCC2`: the molecule was classed as inactive.
Take `COc1ccc(/C=N/NC(=O)CCn2nc(C)cc2C)cc1`: the “lipid storage change, negative = inhibition” value is 13.7% (inactive) and the cell number change was 9.01%.
Take `Cc1ccc2c(c1)C1CN(C)CCC1N2S(=O)(=O)c1ccc(C#N)cc1` (centres undefined): the “lipid storage change, negative = inhibition” value was 4.76% (inactive) and the cell number change is -11.9%.
Regarding `Nc1nc2ccc(C(=O)Nc3ccccc3)cc2s1`, the “lipid storage change, negative = inhibition” value is 11.7% (inactive) and the cell number change is -10.8%.
For `CC(=O)C(=Nc1ccccc1Cl)NNc1ccc(Cl)cc1`, the Potency is 23.1 µM (active) and the cell number change is -39.5%.
As to `O=C(Nc1ccccc1)c1ccc(S(=O)(=O)N2CCCCC2)cc1`, the “lipid storage change, negative = inhibition” value is 1.31% (inactive) and the cell number change worked out at -9.41%.
Take `O=C(O)CSc1nnnn1C1CCCCC1`: the “lipid storage change, negative = inhibition” value is -2% (inactive) and the cell number change was determined as 12.8%.
Consider `CC(Sc1ccc2ccccc2c1)C(=O)NC(N)=O` (centres undefined), for which the “lipid storage change, negative = inhibition” value is -6.27% (inactive) and the cell number change is 22.5%.
Regarding `COc1ccc(Cc2nc3ccc(C(=O)NCc4cc(C)no4)cc3o2)cc1OC`, the “lipid storage change, negative = inhibition” value was -19.9% (inactive) and the cell number change was -13.7%.
Regarding `Cn1c(-c2sc3cc(C(F)(F)F)cnc3c2-c2cccs2)n[nH]c1=S`, the “lipid storage change, negative = inhibition” value was -9.3% (inactive) and the cell number change was -11.9%.
For `O=C(Cc1ccccc1)NNC1CC(=O)N(c2ccccc2)C1=O` (centres undefined), in that order: 10.5% (inactive) and 0.451%.
As for `COc1cccc(NC(=O)CSc2nnc3cc(C)nc(N)n23)c1`, the “lipid storage change, negative = inhibition” value was 17.2% (inactive) and the cell number change was found to be -13.7%.
As for `Cn1c(SCC(N)=O)nnc1-c1ccc(C(C)(C)C)cc1`, the “lipid storage change, negative = inhibition” value was -7.75% (inactive) and the cell number change is -9.51%.
With `CC(=O)NCCc1nc2cc(NC(=O)c3cccc([N+](=O)[O-])c3)ccc2n1C`, the “lipid storage change, negative = inhibition” value is 13.5% (inactive).
As to `O=C(CN1CC(=O)Nc2ccccc21)NCCc1ccc(Cl)cc1Cl`, the “lipid storage change, negative = inhibition” value is -1.77% (inactive) and the cell number change is -5.87%.
For `CCn1cc([N+](=O)[O-])c(C(=O)Nc2nc(-c3ccc(C)c(C)c3)c(C)s2)n1`, in that order: 1.14% (inactive) and -14.3%.
As to `O=C(Nc1ccccc1N1CCN(C(=O)c2ccccc2)CC1)c1ccc([N+](=O)[O-])o1`, the Potency is 8.2 µM (active) and the cell number change was 11.7%.
On to `COc1ccc(C(=O)NNC(=O)c2cc3cc(OC)ccc3oc2=O)cc1`, for which the “lipid storage change, negative = inhibition” value was 0.203% (inactive) and the cell number change is 12.8%.
As to `Nc1[nH]ncc1C(=O)Nc1cccc(C(F)(F)F)c1`, the “lipid storage change, negative = inhibition” value was 13.4% (inactive) and the cell number change stood at -8.81%.
With `CCOC(=O)[C@H]1[C@H]2COc3ccc(OC)cc3[C@@H]2N2C(=O)c3ccc(Cl)cc3NC(=O)[C@@]12C`, the Potency was 4.11 µM (active) and the cell number change is -6.2%.
Consider `Cc1ccc(C(=O)NCc2cccnc2)o1`, for which the call was inactive and the cell number change is -7.92%.
Consider `Cc1ccc(C(=O)c2nc(C(=O)NCCO)nc3ccccc23)cc1`, for which the molecule was called inactive and the cell number change is 10.6%.
For the molecule `Cc1cc([N+](=O)[O-])nn1CC(=O)NC(C)c1ccccc1` (centres undefined), the “lipid storage change, negative = inhibition” value was 8.15% (inactive) and the cell number change was -17.7%.
Taken in the same sequence, the figures for `Cc1[nH]c(C)c(S(=O)(=O)N(Cc2ccccc2)C(C)(C)C)c1C(=O)N1CCCC1` were -19% (inactive) and -27.6%.
`CC(C)CNC(=O)C(=O)Nc1cc2c3c(c1)CCC(=O)N3CCC2`: the molecule was called inactive.
As to `CCc1nccn1S(=O)(=O)c1cc(OC)ccc1OC`, the “lipid storage change, negative = inhibition” value was 12.7% (inactive).
For `COc1ccc(N(C(=O)CNC(=O)c2cccs2)C(C(=O)NCC2CCCO2)c2ccccc2)c(OC)c1` (centres undefined), the “lipid storage change, negative = inhibition” value was 22.3% (inactive) and the cell number change worked out at 5.71%.
On to `COc1ccc(C(C)NC(=O)C2C(=O)NC3(C)CC2c2ccccc2O3)cc1` (centres undefined), for which the “lipid storage change, negative = inhibition” value was 9.39% (inactive) and the cell number change was -6.03%.
For `CCOC(=O)CN1C(=O)C2(OCCCO2)c2ccccc21`, the Potency is 23.1 µM (active).
For `O=C1CC(c2ccco2)CC(O)=C1C=Nc1cc(Cl)cc(Cl)c1` (centres undefined), the Potency was 25.9 µM (active) and the cell number change was 13.6%.
Consider `CN(C)CCCN(C(=O)COc1ccccc1)c1nc2ccc(F)cc2s1`, for which the “lipid storage change, negative = inhibition” value is -6.61% (inactive) and the cell number change is -15.9%.
Taken in the same sequence, the figures for `Cc1cccc(NC(=O)CCS(=O)(=O)c2ccccc2)n1` were 8.98% (inactive) and 3.85%.
On to `COc1ccccc1CN1CC(C(=O)N(CCO)Cc2cccs2)CCC1=O` (centres undefined), for which the “lipid storage change, negative = inhibition” value is 8.22% (inactive) and the cell number change was 1.74%.
Consider `CCOC(=O)C1CCCN(CCC(=O)Nc2ccc(Br)c(C)c2)C1` (centres undefined), for which the Potency was 18.4 µM (active) and the cell number change was 4.56%.
On to `COc1cccc(CNC(=O)CCC(=O)N2Cc3cccc(OC)c3Oc3ncccc32)c1OC`, for which the “lipid storage change, negative = inhibition” value was -20.7% (inactive).
Consider `N#Cc1ccc(OCC(=O)Nc2nc(-c3cccnc3)cs2)cc1`, for which the “lipid storage change, negative = inhibition” value was 12.5% (inactive) and the cell number change is -1.13%.
On to `CN(C(=O)c1cccnc1)c1nnc(-c2cccnc2)s1`, for which the molecule was called inactive and the cell number change is -7.8%.
Turning to `Cc1ccc(NC(=O)CSc2nc(N)cc(=O)[nH]2)cc1Cl`, the “lipid storage change, negative = inhibition” value was -14.5% (inactive) and the cell number change was 22%.
Take `CCc1ccc(N(CC(=O)O)S(=O)(=O)c2c(C)noc2C)cc1`: the “lipid storage change, negative = inhibition” value was -21% (inactive) and the cell number change is 7.92%.
